The source made the active and inactive calls. No rule for the calls is given here.
assay: qHTS assay for small molecule activators of the human pregnane X receptor (PXR) signaling pathway (AID 720659); conditions: DPX-2 HepG2 CYP3A4-luciferase, 24 h; series mostly up to 92.3 µM

| Structure (SMILES) | outcome |
| --- | --- |
| Cc1ccc(N=CN(C)C=Nc2ccc(C)cc2C)c(C)c1 | inactive |
| COP(=S)(OC)Oc1ccc(Sc2ccc(OP(=S)(OC)OC)cc2)cc1 | inactive |
| CCC(=O)O[C@H]1CC[C@H]2[C@@H]3CCC4=CC(=O)CC[C@]4(C)[C@H]3CC[C@]12C | inactive |
| CC[n+]1c(-c2ccccc2)c2cc(N)ccc2c2ccc(N)cc21 | inactive |
| CCNc1nc(Cl)nc(NCC)n1 | inactive |
| C[C@H]1C(=O)O[C@@H]2CCN3CC=C(COC(=O)[C@](C)(O)[C@]1(C)O)[C@H]23 | inactive |
| O=C(CCl)c1ccc(Cl)cc1Cl | inactive |
| O=c1n(Cl)c(=O)n(Cl)c(=O)n1Cl | inactive |
| CCCCCCCCC(=O)NCc1ccc(O)c(OC)c1 | inactive |
